# Bioassay records deposited in PubChem by Broad Institute.
# Rows were chosen to be rich in hits. Some 4% of all compounds tested hit in one or more screens of this group.
# EBV LMP1 NFkB: EBV LMP1-driven NF-kappaB luciferase reporter inhibitors, primary screen, cell-based, luminescence, single point; LMP1-induced NF-kappaB luciferase reporter cells; inhibition, % at 12.5 µM; actives 0.69% (n = 350,000); AID 504558, 2011; in the data active = inhibition above about 41%; inconclusive = no clear call, values can overlap the other calls
# esBAF inh: Bmi1 luciferase reporter increase in mESCs, primary screen, esBAF inhibitor project, mouse ES cells, Bmi1 luciferase knock-in, single point | 24 h; 100% = twice the neutral-well signal | reporter increase, % at 12.5 µM | actives 2% (n = 350,000) | AID 602393, 2012; in the data active = activation above about 40%; inconclusive = no clear call, values can overlap the other calls;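 also: a rise in the Bmi1 reporter signal indicates esBAF inhibition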
# Wnt act: Wnt/beta-catenin pathway activators, primary screen, cell-based, plate reader, single point. Wnt/beta-catenin reporter cell assay, activator. activation, % at 9.35 µM. actives 1.2% (n = 300,000); in the data active = activation above about 30%, passing the limit was not always enough; inconclusive = no clear call, values can overlap the other calls
# Statin myotox sup: suppressors of statin myotoxicity in C2C12 myotubes, primary screen, cell-based, single point, plate reader. rescue of ATP level, % at 7.49 µM. actives 0.78% (n = 330,000). C2C12 myotubes + simvastatin, ATP luminescence, 48 h; scaled: DMSO 0, geranylgeraniol control 100;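 active = mean ATP rescue above about 67%, or every replicate alone reaching that limit, limit read from the data, passing the limit was not always enough; inconclusive = no clear call, values can overlap the other calls; inactive = mean under the limit and some replicate under it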;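 also: myotubes were challenged with 10 µM simvastatin during compound exposure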
# TRPM1 prom inh: inhibitors of MITF-dependent TRPM1 promoter reporter, primary screen, cell-based, SK-MEL-5, single point, luciferase. inhibition, % at 12.5 µM. actives 0.83% (n = 330,000). AID 488899, 2010. SK-MEL-5 TRPM1 promoter luciferase, 24 h;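 active = mean inhibition across replicates of 60% or more, whatever share of single replicates reaches that level; inconclusive = some that reach 60%, reason not given; inactive = mean inhibition across replicates below 60%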
# MITF act: activators of MITF-driven TRPM1 promoter reporter, primary screen, cell-based, SK-MEL-5, luciferase, single point; SK-MEL-5 TRPM1-promoter luciferase, 24 h; % of positive control, neutral wells = 0; activation, % at 12.5 µM; actives 0.75% (n = 300,000);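 active = mean activation of at least 80% with every replicate also reaching 80%; inconclusive = mean reaches 80% but some replicate falls short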
# A number is an active result; i = inactive; ? = inconclusive; nt = no result given.
SMILES,EBV LMP1 NFkB,esBAF inh,Wnt act,Statin myotox sup,TRPM1 prom inh,MITF act
Cc1ccc(NC(=O)ON=C2CCCC2)cc1,i,nt,i,nt,i,97
COCCNC(=O)c1nn(-c2cc(OC)cc(OC)c2)c(=O)c2ccccc12,i,i,nt,110,i,i
CCOC(=O)c1ccc2c(c1)n(CCO)c(C)[n+]2CC,i,nt,i,nt,i,i
COc1cc(OC)cc(-c2cc3ccccc3c(=O)o2)c1,i,48,i,i,i,i
COC(=O)c1cc(-c2ccccc2)sc1N,i,51.3,i,i,i,i
Cc1ccccc1S(=O)(=O)Oc1ccc2ccc(O)cc2c1,i,74,i,i,i,nt
C[C@@H]1CN([C@@H](C)CO)C(=O)c2cccc(NC(=O)Nc3ccccc3)c2O[C@H]1CN(C)Cc1ccc(C(=O)Nc2ccccc2N)cc1,nt,i,nt,69,nt,nt
Cc1[nH]n(-c2ccccc2)c(=O)c1N=Nc1ccccc1,i,nt,i,nt,i,i
CCOC(=O)c1sc(=S)n(-c2ccc(F)c(F)c2)c1N,i,nt,nt,nt,i,i
O=C(Nc1ccc2c(c1)CCC2)C1CCCN(c2ncccn2)C1 (configuration not stated),i,62.0,nt,i,i,85.7
C[C@@H]1CN([C@@H](C)CO)C(=O)Cc2cc(NS(=O)(=O)c3ccc(Cl)cc3)ccc2O[C@H]1CN(C)Cc1ccc(Cl)c(Cl)c1,nt,i,nt,?,nt,nt
Cc1ccc2c(Cl)cc(Cl)c(O)c2n1,i,i,i,i,73,i
COc1cccc(COC(=O)c2ccc3c(c2)NC(=O)C(C)S3)c1OC (configuration not stated),i,i,i,i,i,i
C[C@H]1CN([C@@H](C)CO)C(=O)c2cc(NC(=O)Nc3ccc(C(F)(F)F)cc3)ccc2O[C@@H]1CN(C)Cc1ccc(C(=O)Nc2ccccc2N)cc1,nt,i,nt,i,nt,nt
CCN(CC)c1ccc2cc(-c3nnc(-c4ccccc4)o3)c(=O)oc2c1,i,46,nt,i,i,i
N#CCCn1c(=O)n(CCC#N)c2ccccc21,i,nt,i,nt,i,i
CC(/C=N/NC(=O)c1cc(-c2ccncc2)nc2ccccc12)=C\c1ccco1,i,i,nt,i,68,i
c1ccc(-n2nnc3c(N4CCOCC4)ncnc32)cc1,53,i,nt,i,i,nt
FC(F)Oc1ccc(C2N=C(c3ccccc3)NO2)cc1 (configuration not stated),i,nt,34,nt,i,117
O=C(NCc1cccc2ccccc12)c1cccs1,i,55,i,i,i,i
Cc1cc(C)c(S(=O)(=O)NC2CC(C)(C)NC(C)(C)C2)cc1C,i,i,i,i,i,i
Cc1ccc(C)c(OCc2cc(C(=O)N3CCN(c4ccccc4)CC3)no2)c1,i,nt,i,nt,i,i
O=C(CN1CCOCC1)Nc1cc(C(F)(F)F)ccc1Cl,i,i,i,i,i,i
CCc1ccc(NC(=O)c2cc(C)no2)cc1,i,55,i,i,i,i
Cc1ccc(-c2ccc(CCC(=O)O)n2-c2ccc(O)cc2)cc1,i,i,nt,i,i,i
SMILES,EBV LMP1 NFkB,esBAF inh,Wnt act,Statin myotox sup,TRPM1 prom inh,MITF act
Cc1ccc(CSc2nnc(-c3ccccn3)n2C)cc1,i,i,i,i,i,nt
CO/N=C/c1ccc(N2CCN(C(=O)c3ccc(Cl)cc3Cl)CC2)c([N+](=O)[O-])c1,i,i,nt,i,i,i
O=C(Nc1ccc2ccccc2n1)c1ccccc1,i,i,i,i,i,i
C[C@H](CO)N1C[C@H](C)[C@H](CN(C)Cc2ccc(C(=O)Nc3ccccc3N)cc2)Oc2ccc(N(C)C)cc2C1=O,nt,i,nt,83,nt,nt
COc1cccc(OC)c1OCCOCCn1cnc2ccccc2c1=O,i,i,nt,i,i,i
CSc1ccc(/C=N/NC(=O)c2cc(O)cc(O)c2)cc1,i,i,34.5,i,i,i
Cc1oc(C(=O)O)cc1COc1cccc2cccnc12,i,i,nt,123.6,i,i
CC(C)(C)OC(=O)NCCCC[C@@H](C(=O)NCCCCCCCCCCC(=O)N1CCN(C(=O)OC(C)(C)C)CC1)n1cc(CCO)nn1,i,i,i,i,i,i
COc1cc([N+](=O)[O-])ccc1-c1ccc(/C=N\n2cnnc2)o1,i,i,i,i,i,nt
O=C(Nc1ccc2nc3n(c(=O)c2c1)CCCC3)c1ccccc1F,i,45,i,i,i,i
CCOc1cc(/C=C2/NC(=S)NC2=O)ccc1OCc1ccc([N+](=O)[O-])cc1,i,nt,nt,nt,63,i
Cc1ccc(NC(=O)CN2C(=O)c3ccccc3C2=O)cc1,i,i,i,i,i,nt
O=C(CSc1ccc2c(c1)OCCO2)Nc1ccc(Br)cc1,i,i,i,102,i,i
O=C(Cc1ncon1)Nc1ccc(F)c(F)c1F,i,i,i,i,i,nt
CCOC(=O)c1c(C)[nH]c(/C(C)=N/O)c1C,i,i,i,nt,i,i
O=C(CSc1nnc(-c2cccnc2)n1Cc1ccco1)NCc1ccc2c(c1)OCO2,i,nt,nt,nt,i,nt
Cc1ccc(S(=O)(=O)CCC(=O)Nc2nc(C(C)(C)C)cs2)cc1,i,i,i,i,i,i
Cc1ccc(C2Nc3ccccc3-c3nc4ccccc4n32)o1 (configuration not stated),i,68,nt,i,i,i
Cc1ccc(CN(Cc2ccco2)C(=O)c2ccco2)cc1,i,i,i,i,i,i
Clc1ccc(Cn2nnc(-c3ccc(CN4CCOCC4)cc3)n2)cc1,i,51.6,i,i,i,nt
CC1CCN(CC2C(=O)O[C@@H]3C[C@@]4(C)CCC[C@H](C)C4=C[C@H]23)CC(C)(C)C1 (some centres not stated),i,i,i,i,74,i
O=S(=O)(NCc1csc(-c2cccs2)n1)c1cccc(C(F)(F)F)c1,i,i,i,130.9,i,i
Oc1ccc(-c2cn3c(n2)SCC3)cc1O,i,i,nt,i,i,nt
CC1(C(=O)Nc2ccc3ccccc3c2)CCC(=O)N1CC(F)(F)F (configuration not stated),nt,i,i,i,nt,nt
C=CC[C@H](CC(=O)N[C@H](CO)Cc1ccccc1)C(=O)N[C@@H](COC(=O)[C@H](CC=C)CC(=O)OC(C)(C)C)Cc1c[nH]c2ccccc12,i,i,i,i,i,i
SMILES,EBV LMP1 NFkB,esBAF inh,Wnt act,Statin myotox sup,TRPM1 prom inh,MITF act
O=C(CCl)N1c2ccccc2SCC1c1ccccc1 (configuration not stated),i,i,i,i,79,i
Cc1cc(C)c2nc(NNC(=O)c3ccc(S(=O)(=O)N4CCc5ccccc5C4)cc3)sc2c1,?,i,i,i,78,i
Cc1ccc(S(=O)(=O)Nc2cccc3c2O[C@H](CN(C)C(=O)Nc2ccc4c(c2)OCO4)[C@H](C)CN([C@H](C)CO)C3=O)cc1,nt,72,nt,i,nt,nt
COc1ccc2cc3c(N)nn(C(=O)c4ccccc4Cl)c3nc2c1,80,i,i,i,i,i
COc1ccc(S(=O)(=O)N2Cc3ccccc3CC2C(=O)Nc2nccs2)cc1 (configuration not stated),i,50,nt,i,i,i
O=C(Cn1nnc(-c2ccccc2)n1)OCc1ccccc1,i,i,i,i,i,i
C[C@@H]1CN([C@@H](C)CO)C(=O)c2cccc(NS(=O)(=O)c3ccc(Cl)cc3)c2O[C@H]1CN(C)S(=O)(=O)c1cccs1,nt,i,nt,nt,nt,nt
Cn1c(=O)n(CCOc2ccccc2Cl)c2ccccc21,i,78,i,i,i,i
Cc1ccc(OCC(=O)Sc2ccc(C)cc2)cc1,i,i,nt,i,i,i
